The results in this text go back to PubChem BioAssay (EPA / NIEHS).

Molecules are shown by their SMILES. Inconclusive results are not listed. Active and inactive are the calls of the source. The calls were made as follows: active = hit-call score of the fitted dose curve at least 0.9, where 1 is the maximum; inconclusive = response in the unintended direction; inactive = score below 0.9.

Sequence of Cellular tumor antigen p53 (Homo sapiens) (P04637 whole entry, looked up): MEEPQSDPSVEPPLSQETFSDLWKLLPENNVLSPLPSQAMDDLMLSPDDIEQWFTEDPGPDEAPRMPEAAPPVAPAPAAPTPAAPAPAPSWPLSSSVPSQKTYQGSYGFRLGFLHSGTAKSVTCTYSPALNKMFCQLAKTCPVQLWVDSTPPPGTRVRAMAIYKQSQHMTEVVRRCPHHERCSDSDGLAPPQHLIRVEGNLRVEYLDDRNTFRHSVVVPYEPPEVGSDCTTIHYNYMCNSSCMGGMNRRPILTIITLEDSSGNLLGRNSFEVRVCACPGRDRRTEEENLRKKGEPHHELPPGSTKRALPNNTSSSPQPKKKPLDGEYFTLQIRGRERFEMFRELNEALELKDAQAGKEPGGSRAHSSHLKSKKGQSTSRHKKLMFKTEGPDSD
Sequence of Luciferin 4-monooxygenase (Photinus pyralis) (P08659 whole entry, looked up): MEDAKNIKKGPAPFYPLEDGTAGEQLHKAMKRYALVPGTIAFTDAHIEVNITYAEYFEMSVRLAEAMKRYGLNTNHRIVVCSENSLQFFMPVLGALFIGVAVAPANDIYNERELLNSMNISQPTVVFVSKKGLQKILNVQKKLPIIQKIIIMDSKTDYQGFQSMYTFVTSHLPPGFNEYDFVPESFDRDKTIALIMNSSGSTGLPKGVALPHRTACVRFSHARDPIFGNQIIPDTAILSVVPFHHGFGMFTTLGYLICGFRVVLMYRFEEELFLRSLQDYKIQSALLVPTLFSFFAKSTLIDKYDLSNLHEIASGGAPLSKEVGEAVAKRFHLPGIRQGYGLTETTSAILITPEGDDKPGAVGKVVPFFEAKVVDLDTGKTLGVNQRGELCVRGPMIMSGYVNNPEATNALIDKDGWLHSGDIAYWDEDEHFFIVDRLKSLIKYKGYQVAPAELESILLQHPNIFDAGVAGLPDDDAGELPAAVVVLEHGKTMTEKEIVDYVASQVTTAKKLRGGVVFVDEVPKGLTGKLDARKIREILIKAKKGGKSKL

One experiment deals with Cellular tumor antigen p53 (Homo sapiens) (UniProt P04637). Put plainly: TOX21_p53_BLA_p4_ratio: Tox21 HCT-116 p53 Agonism Beta-lactamase Assay, Ratio, Phase 4 (AID 2283601). The method in brief:
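HCT116 cells carrying an inducible beta-lactamase reporter were plated at 4000 cells/well, rested 5 h, then exposed to compounds in DMSO (217-fold dilution) for 16 h at 37C. CCF4-AM substrate was loaded 2 h at room temperature; 460/530 nm emission ratio scored gain-of-signal versus DMSO.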
Take `CCOC(=O)/C=C/C(=O)OCC`: the result was inactive.
Turning to `O=C(O)c1cc2cc(Cc3cccnc3)ccc2o1`, the result was inactive.
Consider `COc1ccc2c(c1)N(C[C@H](C)CN(C)C)c1ccccc1S2`, for which the outcome was inactive.
For `c1cnc2cc3c(cc2n1)C1CNCC3C1`, the result was inactive.
As for `CNCCC(Oc1ccccc1OC)c1ccccc1` (stereo not drawn), the result was inactive.
In the case of `CCN1CCN(C(=O)N[C@@H](C(=O)N[C@@H]2C(=O)N3C(C(=O)O)=C(CSc4nnnn4C)CS[C@H]23)c2ccc(O)cc2)C(=O)C1=O`, the result was inactive.
In the case of `Cc1ccc(O)c([C@H](CCN(C(C)C)C(C)C)c2ccccc2)c1`, the result was inactive.
With `O=Cc1c2ccccc2c(Cl)c2ccccc12`, the result was inactive.
In the case of `CN1CCC(=C2c3ccccc3CC(=O)c3sccc32)CC1`, the result was inactive.
Consider `Cc1cc(N)no1`, for which the outcome was inactive.
As for `Nc1nc(CC(=O)O)cs1`, the outcome was inactive.
Regarding `CNC(=O)N(c1ccccc1)c1ccccc1`, the result was inactive.
Regarding `CCN1CCCC1CNC(=O)c1cc(S(=O)(=O)CC)c(N)cc1OC` (stereo not drawn), the outcome was inactive.
In the case of `COc1cnc(NS(=O)(=O)c2ccc(N)cc2)nc1`, the outcome was inactive.

For another experiment, the system named is Thyroperoxidase (TPO), gene 54314. Description: CCTE_Simmons_AUR_rTPO: CCTE's Amplex UltraRed Assay for Thyroperoxidase (TPO) Inhibition, Simmons Lab (AID 2283662).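 As to AC50: potency for loss of signal meaning inhibition of peroxidase activity.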 The method in brief: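 Rat thyroid microsomal TPO + 25 uM AUR in 200 mM K phosphate; cpd 5 nM–87.5 uM [final], 8 conc, 0.5% DMSO; 300 uM H2O2 starts rxn; 37C dark 30 min; endpoint FI 544/590 nm; n=3.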
For `S=c1[nH]c2cc(Cl)ccc2s1`, the AC50 is 1.54 µM (active).
Consider `CSc1nc2ccccc2s1`, for which the call was inactive.
Take `O=C1CC(c2ccc(O)cc2)Oc2cc(O)cc(O)c21` (stereo not drawn): the AC50 is 0.742 µM (active).
Regarding `O=C(c1ccccc1)c1ccc(O)cc1`, the call was inactive.
The same measure, in the same setting: under `CCCCOC(=O)c1ccccc1O` stands “inactive”; under `CN(C)C(=S)N(C)C`, “inactive”.
Turning to `Oc1cccnc1`, the compound was called inactive.
On to `C=CC1CNC(=S)O1` (stereo not drawn), for which the AC50 was 10.6 µM (active).
In the case of `O=c1cc(O)cc[nH]1`, the result was inactive.
As for `Cc1ccc(C=C2C(=O)C3(C)CCC2C3(C)C)cc1` (stereo not drawn), the call was inactive.
Regarding `O=c1cccc(O)[nH]1`, the AC50 is 9.01 µM (active).
On the same count and under the same terms, under `O=c1[nH]c2ccccc2s1` stands 31.3 µM (active).
For `COc1c[nH]ccc1=O`, the call was inactive.
With `OCc1ncccc1O`, the outcome was inactive.
For the compound `O=C(NO)c1ccccc1O`, the half-maximal activity concentration (AC50) is 0.358 µM (active).
Regarding `Cn1c(=S)[nH]c2ccccc21`, the concentration at half-maximal activity (AC50) is 0.503 µM (active).
As to `CCOC(=O)c1cccc(O)c1`, the outcome was inactive.
On to `OC(c1ccccc1)c1ccccc1`, for which the outcome was inactive.
Consider `O=[N+]([O-])c1ccc2[nH]c(=S)[nH]c2c1`, for which the half-maximal activity concentration (AC50) is 0.315 µM (active).

Tested on in another experiment: not listed separately
Put plainly: CCTE_Simmons_CellTiterGLO_HEK293T: Viability Assessment in CCTE's Assays for Thyroperoxidase (TPO) Inhibition, Simmons Lab (AID 2283665).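 As to AC50: cells exposed to compound for 24 h before readout; actives reduce ATP signal below DMSO vehicle meaning cytotoxicity.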 The method in brief:
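Cytotoxicity counter-screen: human HEK293T cells in low-serum (1% FBS) medium receive test chemical, 5 nM to 87.5 uM final, for 24 h; ATP is quantified by luciferase luminescence.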
With `S=c1[nH]c2cc(Cl)ccc2s1`, the result was inactive.
On to `CSc1nc2ccccc2s1`, for which the AC50 was 53.6 µM (active).
Take `O=C1CC(c2ccc(O)cc2)Oc2cc(O)cc(O)c21` (stereo not drawn): the result was inactive.
Consider `O=C(c1ccccc1)c1ccc(O)cc1`, for which the outcome was inactive.
On to `CCCCOC(=O)c1ccccc1O`, for which the concentration at half-maximal activity (AC50) was 53.6 µM (active).
With `Oc1cccnc1`, the result was inactive.
Turning to `Cc1ccc(C=C2C(=O)C3(C)CCC2C3(C)C)cc1` (stereo not drawn), the AC50 was 15.3 µM (active).
Consider `O=c1cccc(O)[nH]1`, for which the compound was classed as inactive.
On to `OCc1ncccc1O`, for which the result was inactive.
Consider `CCOC(=O)c1cccc(O)c1`, for which the outcome was inactive.

Another experiment addresses Luciferin 4-monooxygenase (Photinus pyralis) (UniProt P08659). Description: CCTE_Simmons_QuantiLum_inhib_2: CCTE's Firefly Luciferase Inhibition Assay, Simmons Lab (AID 2283767).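 As to AC50: potency for inhibitors that lower luciferase luminescence relative to DMSO.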 The method in brief: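 Counter-screen for nonspecific enzyme inhibition: purified firefly luciferase incubated 30 min at 37C with chemicals up to 87.5 uM final, then luminescence measured after luciferin/dATP injection; activity fitted against DMSO baseline.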
With `S=c1[nH]c2cc(Cl)ccc2s1`, the compound was classed as inactive.
With `CSc1nc2ccccc2s1`, the AC50 is 35.1 µM (active).
Consider `O=C1CC(c2ccc(O)cc2)Oc2cc(O)cc(O)c21` (stereo not drawn), for which the outcome was inactive.
With `O=C(c1ccccc1)c1ccc(O)cc1`, the outcome was inactive.
Consider `CCCCOC(=O)c1ccccc1O`, for which the call was inactive.
For the compound `CN(C)C(=S)N(C)C`, the AC50 is 79.5 µM (active).
As for `Oc1cccnc1`, the call was inactive.
On to `C=CC1CNC(=S)O1` (stereo not drawn), for which the call was inactive.
Take `O=c1cccc(O)[nH]1`: the result was inactive.
Consider `O=c1[nH]c2ccccc2s1`, for which the outcome was inactive.
Turning to `COc1c[nH]ccc1=O`, the outcome was inactive.
On the same count and under the same terms, then `OCc1ncccc1O`, with “inactive”; and `O=C(NO)c1ccccc1O`, with “inactive”; and `Cn1c(=S)[nH]c2ccccc21`, with “inactive”.
In the case of `CCOC(=O)c1cccc(O)c1`, the compound was called inactive.
Regarding `OC(c1ccccc1)c1ccccc1`, the compound was called inactive.
On to `O=[N+]([O-])c1ccc2[nH]c(=S)[nH]c2c1`, for which the outcome was inactive.

Tested on in a further experiment: not listed separately
Put plainly: ACEA_ER_AUC_viability: ACEA Biosciences xCELLigence Real-Time Cell Analysis on Estrogen Receptor Agonism for Viability (AID 2283782).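 Also: continuous compound exposure with impedance area under curve over 80 h; hit means loss of impedance signal meaning reduced cell growth or viability.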 The method in brief: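 T-47D human breast cells in phenol red-free RPMI1640 with 10% charcoal-stripped FBS were dosed with an 8-point 1:4 dilution series from 100 uM top final concentration, in duplicate. Impedance-based growth was followed for 80 h; AUC analysed versus DMSO.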
Take `C1CCC2(CCCCO2)OC1`: the compound was called inactive.
As for `O=C(O)c1c(Cl)ccc(Cl)c1Cl`, the compound was called inactive.
In the case of `CC1=CC(=O)CCC1`, the call was inactive.
